Records with an inconclusive call do not appear. Activity calls are given as the source filed them. Unless noted, calls follow the shape of the dose curve; as a rule, active = well fitted curve in the direction sought with a large enough effect; inconclusive = small, poorly fitted or top-dose-only effect, or another doubt; inactive = no such curve, though single readings can be large; an effect the other way counts as inactive or inconclusive.
What was measured:
[1] = qHTS to identify inhibitors of the type 1 interferon - major histocompatibility complex class I in skeletal muscle: primary screen against the NCATS Mechanism Interrogation Plate v5.0 (MIPE) Libary (AID 1347411); also: potency is read from the fitted curve at half-maximal effect; nearly all actives have a fitted effect of over 65% in size
In short: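 Immortalized human C25cl48 myoblasts with HiBit knocked into endogenous HLA-B*08:01 were stimulated with 4.0 ng/ml IFN-beta and exposed to compounds (11-point 1:3 titration, top 46 uM final) for 24 hrs at 37 C; HiBiT lytic luminescence measured.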

[2] = Primary qHTS for inhibitors of nuclear receptor binding SET domain protein 2 (NSD2) in an isogenic RCH-ACV NSD2 p.E1099K mutant (9B) (AID 1645876); also: potency is read from the fitted curve at half-maximal effect; nearly all actives have a fitted effect of over 70% in size
[3] = Primary qHTS for inhibitors of nuclear receptor binding SET domain protein 2 (NSD2) in an RCH-ACV wild type WT cells (2C) (AID 1645877); also: potency is read from the fitted curve at half-maximal effect; nearly all actives have a fitted effect of over 70% in size
[4] = NCATS anti-infectives library activity on HEK293 viability as a counter-qHTS vs the C. elegans viability qHTS (AID 1745854); also: potency is read from the fitted curve at half-maximal effect
In short: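 HEK293 cells, 1500 per well, exposed 24 hr at 37C in 5% CO2 to compounds in a 1:5 titration, up to 41.7 uM final. Viability read as CellTiter-Glo luminescence after 10 min at room temperature.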

[5] = target: Glutathione peroxidase 1 (Homo sapiens) (UniProt P07203); assay: Primary qHTS Assay for Inhibitors of Recombinant Selenoprotein Glutathione Peroxidase 1 (GPX1) (AID 1845191); also: % is scaled to controls: 0 for no effect and ±100 for the full control effect; nearly all actives have a fitted effect of over 65% in size
Sequence of Glutathione peroxidase 1 (Homo sapiens) (P07203 whole entry, looked up): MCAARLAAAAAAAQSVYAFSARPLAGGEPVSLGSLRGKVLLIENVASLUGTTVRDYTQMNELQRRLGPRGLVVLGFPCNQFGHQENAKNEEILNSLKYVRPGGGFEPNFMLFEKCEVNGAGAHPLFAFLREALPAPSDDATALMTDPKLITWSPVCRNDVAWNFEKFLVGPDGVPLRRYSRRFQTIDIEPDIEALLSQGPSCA
In short: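 10 nM GPX1 + cpd, 30 min RT; start w/ 1 mM GSH, 0.5 mM cumene hydroperoxide, 0.5 mM NADPH, 100 nM GR, 0.01% BSA; buffer 50 mM Tris-HCl pH 7.5, 2 mM EDTA, 150 mM NaCl; Fl 340/450, 0 & 15 min.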

[6] = target: Phospholipid hydroperoxide glutathione peroxidase GPX4 (Homo sapiens) (UniProt P36969); assay: Primary qHTS Assay for Inhibitors of Recombinant Selenoprotein Glutathione Peroxidase 4 (GPX4) (AID 1845192); conditions: outcome: dose series up to 50 µM unless noted; also: nearly all actives have a fitted effect of over 65% in size; also: potency is read from the fitted curve at half-maximal effect; as to activity change, negative = inhibition: % is scaled to controls: 0 for no effect and ±100 for the full control effect
Sequence of Phospholipid hydroperoxide glutathione peroxidase GPX4 (Homo sapiens) (P36969 whole entry, looked up): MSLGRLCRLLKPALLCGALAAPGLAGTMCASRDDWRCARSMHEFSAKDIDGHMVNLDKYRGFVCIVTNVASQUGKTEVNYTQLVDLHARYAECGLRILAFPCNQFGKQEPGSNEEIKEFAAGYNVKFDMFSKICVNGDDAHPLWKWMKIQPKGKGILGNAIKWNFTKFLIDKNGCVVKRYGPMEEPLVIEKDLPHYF
In short: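 NADPH consumption, followed by fluorescence at 340/450 nm between 0 and 15 min, reports GPX4 activity via coupled glutathione reductase (100 nM). Enzyme 200 nM was pre-exposed to compound 30 min; 0.5 mM cumene hydroperoxide and 1 mM GSH served as substrates.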

[7] = qHTS drug screen for cell cycle checkpoint inhibitors in PARPi-resistant BRCA-mutant ovarian cancer cell lines. (AID 1963452; calls by dose curve; also: potency is read from the fitted curve at half-maximal effect); conditions: PEO1/OlaR viability, CellTiter-Glo luminescence, 96 h; for Z-AUC: stronger effect = lower value
In short: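 PEO1, PEO4 and PEO1/OlaR ovarian cancer cells, 600 per well, exposed 96 h at 37C to a dilution series. Viability read by CellTiter-Glo luminescence, normalized to DMSO and empty wells; activity summarized as Z-AUC.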

[8] = qHTS assay to identify inhibitors of the type 1 interferon - major histocompatibility complex class I in skeletal muscle: Counter screen cell viability and HiBit confirmation (AID 1347412); conditions: iHSKM muscle cells + IFN-b, HiBiT or CellTiter-Glo, 24 h; for Potency: HiBiT; for activity change, negative = inhibition: Viability, at 45.9 µM (top of the series); also: potency is read from the fitted curve at half-maximal effect; as to activity change, negative = inhibition: % is scaled to controls: 0 for no effect and ±100 for the full control effect; as to all read-outs here: nearly all actives have a fitted effect of over 60% in size
In short: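 Luminescence read-out: Nano-Glo HiBiT lytic signal from C-terminally HiBiT-tagged HLA-B in CRISPR-edited human myoblasts, plus CellTiter Glo ATP as viability counter screen. IFN-beta 4.0 ng/ml; 24 hrs treatment at 37 C, 5% CO2.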

[9] = measured here: PEO1 parental Z-AUC

## C=CC(=O)N1CC/C(=C\c2ccc(F)c([N+](=O)[O-])c2)C(=O)/C(=C/c2ccc(F)c([N+](=O)[O-])c2)C1
[1]
  Potency: 658 nM (active)
[2]
  Potency: 83.3 nM (active)
[3]
  Potency: 59 nM (active)
[4]
  Potency: 1780 nM (active)
[5]
  Potency: inactive
[6]
  Potency: inactive
[7]
  Potency: 219 nM (active)
[7]; [9]
  Z-AUC: -2.29
[7]; measured here: PEO4 Z-AUC
  Z-AUC: -2.19
[8]
  Potency: 222 nM (active)

## NC(=O)/C(=C/n1cnc(-c2cc(C(F)(F)F)cc(C(F)(F)F)c2)n1)c1cncnc1
[1]
  Potency: 3300 nM (active)
[2]
  Potency: 417 nM (active)
[3]
  Potency: 235 nM (active)
[5]
  Potency: inactive
[6]
  Potency: inactive
[7]
  Z-AUC: -0.773 (inactive)
[7]; [9]
  Z-AUC: -2.06
[7]; measured here: PEO4 Z-AUC
  Z-AUC: -1.68
[8]
  Potency: 1570 nM (active)

## CC(=O)Nc1cc(Oc2ccc3c(nc(Nc4ccc(F)cc4F)n3C)c2C)ccn1
[1]
  Potency: 262 nM (active)
[2]
  Potency: 11800 nM (active)
[3]
  Potency: 2630 nM (active)
[6]
  Potency: inactive
[7]
  Z-AUC: -0.216 (inactive)
[7]; [9]
  Z-AUC: -0.646
[7]; measured here: PEO4 Z-AUC
  Z-AUC: -1.5
[8]
  Potency: 1110 nM (active)

## Cc1cc(-n2c(=O)ccc3cnc4[nH]ccc4c32)ccc1F
[1]
  Potency: 4150 nM (active)
[2]
  Potency: 18600 nM (active)
[6]
  Potency: inactive
[7]
  Z-AUC: -0.465 (inactive)
[7]; [9]
  Z-AUC: 0.0709
[7]; measured here: PEO4 Z-AUC
  Z-AUC: 0.281
[8]
  Potency: 3520 nM (active)
  activity change, negative = inhibition: 5.99% (inactive)

## CC(=O)c1ccc2c(c1)c1cc(C(C)=O)ccc1n2CCNC(C)C
[1]
  Potency: 1470 nM (active)
[2]
  Potency: 742 nM (active)
[3]
  Potency: 662 nM (active)
[6]
  Potency: 16100 nM (active)
[7]
  Potency: 1550 nM (active)
[7]; [9]
  Z-AUC: -1.63
[7]; measured here: PEO4 Z-AUC
  Z-AUC: -1.42
[8]
  Potency: 1110 nM (active)
  activity change, negative = inhibition: -5.98% (inactive)

## CC[C@@]1(O)C(=O)OCc2c1cc1n(c2=O)Cc2c-1nc1cc(F)c(C)c3c1c2[C@@H](N)CC3
[1]
  Potency: 165 nM (active)
[2]
  Potency: 3.3 nM (active)
[3]
  Potency: 2.6 nM (active)
[7]
  Potency: 8.7 nM (active)
[7]; [9]
  Z-AUC: -3.81
[7]; measured here: PEO4 Z-AUC
  Z-AUC: -2.97
[8]
  Potency: 313 nM (active)
  activity change, negative = inhibition: -10.9% (inactive)
